Source: PubChem BioAssay AID2551 (National Center for Advancing Translational Sciences (NCATS), 2010)
The whole screen tested about 310,000 compounds, of which about 17,000 (5.5%) were called active. About 11% were inconclusive and are not listed. The call rests on the fitted dose curve; in most records, active means well fitted inhibition curve with a large enough effect; inconclusive means small, poorly fitted or top-dose-only effect, or effect the other way; inactive means no such curve, though single readings can be large or run the other way. Shown is part of a subset that was picked to be rich in actives. Where a SMILES comes first, the peptide text is derived from it. [ ]: non-standard residue; d: D form. The star is where a group is joined. ξ: configuration not given here. Cbz = O=C(OCc1ccccc1)*; ξL = CC(C)CC(N)C(=O)O; ξP = O=C(O)C1CCCN1

Target: Nuclear receptor ROR-gamma (Mus musculus) (UniProt P51450)
Sequence (P51450 whole entry, looked up): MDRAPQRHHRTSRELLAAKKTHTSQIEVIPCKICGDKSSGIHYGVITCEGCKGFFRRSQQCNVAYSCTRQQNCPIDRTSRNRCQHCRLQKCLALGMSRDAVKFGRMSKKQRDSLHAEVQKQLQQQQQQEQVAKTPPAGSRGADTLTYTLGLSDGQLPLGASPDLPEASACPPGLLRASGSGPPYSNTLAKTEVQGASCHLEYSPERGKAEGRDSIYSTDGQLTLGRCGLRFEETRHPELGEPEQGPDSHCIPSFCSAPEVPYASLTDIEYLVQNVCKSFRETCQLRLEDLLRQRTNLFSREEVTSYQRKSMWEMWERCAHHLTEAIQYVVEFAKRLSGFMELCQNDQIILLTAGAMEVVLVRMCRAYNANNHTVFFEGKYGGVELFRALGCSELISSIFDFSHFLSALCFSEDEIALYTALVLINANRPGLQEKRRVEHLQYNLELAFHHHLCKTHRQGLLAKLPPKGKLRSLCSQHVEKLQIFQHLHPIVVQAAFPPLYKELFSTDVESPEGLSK
Assay: qHTS for inhibitors of ROR gamma transcriptional activity; further: nearly all actives have a fitted effect of over 60% in size
Conditions: Drosophila S2 Gal4-RORgamma UAS-luciferase reporter, 20 h; series mostly up to 53.6 µM
Summary of the method: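 Stable Schneider cell line, Gal4 DNA-binding domain fused to ROR gamma, UAS-luciferase. Cmpd 1 hr RT → CuSO4 700 uM final → 20 hr RT → luciferase reagent 10 min → luminescence.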
On the % scale 0 is the no-effect control and ±100 the full control effect; potency means the concentration at half of the fitted maximal effect.

Potency, inactive:
Cc1ccc(NC(=O)[C@H](Cc2ccccc2)NC(=O)C2CCNCC2)cc1
CCCN1C2CCCC1CC(NC(=O)NC13CC4CC(CC(C4)C1)C3)C2 (stereo not drawn)
Cc1nc(CN(C)C(=O)CC2C(=O)NCCN2Cc2ccc(F)cc2)cs1 (stereo not drawn)
Cc1nc2ccccc2c(C)c1C(=O)c1ccc(F)cc1
CC(C)(C)NC(=O)C(=O)NN=C1CCCCCCC1
CC1CCN(Cc2nc(-c3ccc(Cl)cc3)no2)CC1
CCOc1ccc(NC(=O)CSc2nncn2C)cc1
C=CCNC(=S)NNC(=O)c1cc(Cl)ccc1OC
Nc1ccc(C(=O)Nc2ccccc2N)cc1
Cc1csc(=Nc2ccccc2)n1CCO
Cc1cccc(NC(=S)N2CCC(O)CC2)c1C
COc1cc(OC)c(OC)cc1CN1CCN(C(=O)c2cccc3ccccc23)CC1
C/C(=N\NC(=O)c1ccc2ccccc2c1)c1cccnc1
Cc1ccc(N=Nc2c(C)[nH]n(-c3ccccc3)c2=O)cc1
Nc1nonc1-n1nnc(C(=O)N/N=C/c2c[nH]c3ccccc23)c1-c1ccccc1
CSc1nnc2ccc(-c3ccc(C)cc3)nn12
CCn1c2ccccc2c2cc(NC(=O)CNC)ccc21
COc1ccc(C(=O)NC2CC2)cc1OC1CCN(C/C=C/c2ccccc2)CC1
CCOc1ccc(NC(=O)CC(Cc2ccc(Cl)cc2)C(=O)O)cc1 (stereo not drawn)
CCOC(=O)CSc1nc2ccc(C)cc2n2cnnc12
O=C(Cc1ccc([N+](=O)[O-])cc1)Nc1ccc(C(=O)N2CCOCC2)cc1
COc1ccc(OC)c(CCNC(=O)c2nn(C)c3c2CS(=O)(=O)c2ccccc2-3)c1
CC(=O)c1ccc(N2Cc3ccccc3C2)cc1
Cc1cc(C)cc(N(CCC#N)C(=O)CN2C(=O)NC3(CCCC3)C2=O)c1
COc1ccccc1/C=C/C=N/NC(=O)CN1CCN(Cc2ccccc2)CC1
CC(C)c1ccc(/C=C2\NC(=O)NC2=O)cc1
COc1ccc(N(Cc2ccc(N(C)C)cc2)C(=O)c2ccc(S(C)(=O)=O)cc2)cc1
COCCN1C(=O)N[C@@H](CCc2ccccc2)[C@H](C(C)=O)[C@H]1C
Cc1noc(C)c1CCC(=O)N1CCCC(CO)(Cc2ccccc2)C1 (stereo not drawn)
C#CCOc1ccc(/C=C2/C(=O)ON=C2C)cc1OCC
O=C(O)CC/C(=C\c1cc2c(cc1Br)OCO2)c1nc2ccccc2s1
COc1cc(-c2c(-c3ccc4c(c3)OCO4)noc2C)ccc1F
COc1ccccc1CCNS(=O)(=O)c1cc2c3c(c1)C(C)C(=O)N3CCC2 (stereo not drawn)
COc1cc2[nH]c(=O)n(Cc3ccc(C(=O)NC4CCN(Cc5ccccc5)CC4)cc3)c(=O)c2cc1OC
COc1ccc(N2CCN(CCNC(=O)Nc3cc(Cl)ccc3Cl)CC2)cc1
CC(NC(=O)Nc1ccccc1)C(c1cccs1)N1CCN(c2ccccc2)CC1 (stereo not drawn)
COc1cccc(C(O)c2nc3ccccc3n2C)c1 (stereo not drawn)
CCOc1ccc(N(CC(=O)Nc2cccc(OC)c2)S(C)(=O)=O)cc1
COc1ccc(C(=O)ON=C2c3ccccc3-c3ccccc32)cc1OC
CCOC(=O)c1c(C)[nH]c(C)c1S(=O)(=O)N(C)CC(=O)Nc1ccccc1C
CCn1c(=O)cc(OCC(=O)NCCCN2CCN(c3cccc(Cl)c3)CC2)c2ccccc21
CCOC(=O)c1c(C)nc(-c2ccccc2)nc1NC(=O)C(C)C
Cc1ccc(CNS(=O)(=O)c2ccc3c(c2)N(C)CCO3)cc1
CC(C)(C)c1ccc(C(CC(=O)O)NS(=O)(=O)Cc2ccccc2)cc1 (stereo not drawn)
C=CCOc1ccccc1NC(=O)CN1C(=O)CNC1=O
COc1cccc(NC(=S)NCCCN2CCOCC2)c1
CC(C)CC(NC(=O)C1CCCN1C(=O)[C@@H](C)NC(=O)OCc1ccccc1)C(=O)NCC(N)=O (stereo partly drawn) (Cbz-[dA][ξP][ξL]G-NH2)
Cc1ccc2nc3c(cc(C(=O)NCCc4ccccc4)c(=N)n3CC3CCCO3)c(=O)n2c1 (stereo not drawn)
COCCN(C(=S)Nc1ccccc1OC)C1CCN(C(C)C)CC1
O=S(=O)(NCc1ccccn1)c1ccc(F)cc1
Cc1c(C)c2ccc(OCC(=O)N3CCC(C(=O)O)CC3)c(C)c2oc1=O
CCOC(=O)/C(C#N)=C/c1ccc(N2CCCCC2)cc1
Cc1ccnc(NC(=O)CCCOc2ccccc2)c1
O=C(Cc1ccc(F)cc1)N/N=C/c1ccc2c(c1)OCO2

Potency, active:
CC1=C/C(=N\OS(=O)(=O)c2ccccc2)C=CC1=O 1.58 µM
CC1(C)Cc2ccccc2-c2[nH]c(=S)[nH]c(=O)c21 17.8 µM
O=C(NCCCN1CCOCC1)c1cc(-c2ccc(Cl)cc2)on1 11.2 µM
c1c2c(cc3sc(N4CCCCC4)nc13)OCCO2 0.794 µM
COc1ccc(/C=C2/S/C(=N/N=C3\CC4CCC3(C)C4(C)C)NC2=O)cc1 (stereo not drawn) 10 µM
O=[N+]([O-])/C=C/c1ccc2c(ccn2Cc2ccccc2)c1 12.6 µM
Clc1ccc(-c2nc3ccccn3c2CN2CCSCC2)cc1 12.6 µM
COc1ccccc1NC(=O)CCSc1nnc(-c2ccc(O)cc2)o1 14.1 µM
Cc1cccc(NC(=S)Nc2ccc(Cl)c(Cl)c2)c1 15.8 µM
Cc1cc(Br)ccc1NC(=S)NC1CCCC1 3.16 µM
C/C(=N\NC(=O)c1ccc(C)cc1)C1C(=O)c2ccccc2C1=O 0.891 µM
COc1cc(/C=N/O)cc(Br)c1OS(=O)(=O)c1ccc(C)cc1 14.1 µM
CC1CC2=C(CC1/C=N/NC(N)=S)C(C)(C)CCC2 (stereo not drawn) 1.41 µM
CN(Cc1cccnc1)C(=O)c1cc(COc2ccc3ncccc3c2)on1 4.47 µM
Cc1ccc(NC(=S)NC(=O)c2ccc(-c3ccccc3)cc2)c(C)c1 4.47 µM

Activity change, negative = inhibition, inactive:
COc1ccc(S(=O)(=O)N2CCN(C)CC2)c(C)c1 16.1% [at 1.91 µM]
Cc1[nH]c2ccc(S(N)(=O)=O)cc2c1C -1.39% [at 10 µM]
CC(=O)Nc1ccc(C(=O)Nc2nc(-c3cc(C)n(Cc4ccccc4)c3C)cs2)cc1 3.29% [at 10 µM]
O=C(Cc1cccc2ccccc12)NCCC1=CCCCC1 11.1% [at 10 µM]
